Unmarked numbers belong to inactive results. For part of these data: Measured potencies and affinities stand elsewhere. Activity calls are given as the source filed them. Unless noted, the rule behind the calls is not given here.

Data on 21 compounds can be found in PubChem BioAssay.

Assay [1] can be described thus: antimalarial activity against Dd2 strain (AID 2302;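 active = growth inhibition above 50% at the single 2 µM test dose, taken to imply half-maximal potency below 2 µM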;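 note: 0% = DMSO untreated growth and 100% = chloroquine plus artemisinin killed control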). To be noted: P. falciparum Dd2 in RBCs, LDH growth readout, 72 h; at 2 µM; stronger effect = higher value.
Assay [2] can be described thus: human hepatoma cell viability loss – ATP luminescence, cytotoxicity control for P. falciparum antimalarial project, primary screen (AID 2303;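 active = inhibition above 50%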;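 note: 0% = DMSO wells and 100% = digitonin-killed cells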). To be noted: HepG2 viability, 24-48 h, at 10 µM, stronger effect = higher value.
The target in assay [3] is L-lactate dehydrogenase (Plasmodium falciparum (isolate CDC / Honduras)) (UniProt Q27743). In words: PfLDH activity inhibition – cell lysate, 3D7 strain, counter-screen for P. falciparum growth inhibition project (AID 2304).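 Note: 0% = vehicle and 100% = reference inhibitor.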 To be noted: P. falciparum 3D7 crude extract, LDH APAD/NBT absorbance; at 2 µM; stronger effect = higher value. Background: A counterscreen serves to expose hits that act by an unwanted route or on another target.
L-lactate dehydrogenase (Plasmodium falciparum (isolate CDC / Honduras)), sequence (Q27743 whole entry, looked up): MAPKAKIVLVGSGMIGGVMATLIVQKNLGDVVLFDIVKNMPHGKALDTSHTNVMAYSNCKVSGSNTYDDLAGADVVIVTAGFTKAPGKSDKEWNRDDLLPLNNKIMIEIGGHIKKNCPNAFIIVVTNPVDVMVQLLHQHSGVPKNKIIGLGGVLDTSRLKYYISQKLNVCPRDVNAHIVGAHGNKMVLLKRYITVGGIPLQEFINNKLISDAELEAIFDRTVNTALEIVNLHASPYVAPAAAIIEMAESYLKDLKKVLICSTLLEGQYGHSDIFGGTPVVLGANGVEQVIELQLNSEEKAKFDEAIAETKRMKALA

The nature of assay [4]: inhibition of 3D7 malaria parasite growth – strain 3D7 (AID 2306).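 Note: 0% = DMSO wells and 100% = chloroquine plus artemisinin control wells.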 To be noted: P. falciparum 3D7 erythrocytic growth, LDH absorbance, 72 h; at 2 µM; stronger effect = higher value.
For assay [5], the target named is Protein kinase 7 (PK7), Plasmodium falciparum 3D7 (PF3D7_0213400) (UniProt Q7YTF7). Put plainly: inhibition of Plasmodium PK7 catalytic activity – biochemical, TCAMS antimalarial set, Kinase-Glo luminescence (AID 1159587). To be noted: recombinant PfPK7, Kinase-Glo ATP depletion luminescence. (Kinase-Glo reads ATP consumption through a luciferase reaction.)
Protein kinase 7 (PK7), Plasmodium falciparum 3D7 (PF3D7_0213400), sequence (Q7YTF7 1-343): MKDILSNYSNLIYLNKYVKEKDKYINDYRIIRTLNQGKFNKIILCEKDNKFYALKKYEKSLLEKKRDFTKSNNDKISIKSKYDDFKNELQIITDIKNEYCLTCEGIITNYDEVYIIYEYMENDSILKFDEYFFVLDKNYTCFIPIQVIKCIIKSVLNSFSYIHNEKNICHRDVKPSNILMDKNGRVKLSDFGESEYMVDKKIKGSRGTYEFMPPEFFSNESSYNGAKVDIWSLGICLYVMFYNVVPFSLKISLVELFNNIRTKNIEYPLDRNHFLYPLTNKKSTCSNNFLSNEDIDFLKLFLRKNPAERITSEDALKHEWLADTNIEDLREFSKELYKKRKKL
In assay [6] the target is Calcium-dependent protein kinase 4 (Plasmodium falciparum (isolate 3D7)) (UniProt Q8IBS5). Put plainly: PfCDPK4 kinase inhibitors, biochemical, TCAMS library (AID 1159588; cut-off not given, nearly all actives have IC50 up to about 0.91 µM). To be noted: recombinant PfCDPK4, Kinase-Glo ATP depletion luminescence.
Calcium-dependent protein kinase 4 (Plasmodium falciparum (isolate 3D7)), sequence (Q8IBS5 whole entry, looked up): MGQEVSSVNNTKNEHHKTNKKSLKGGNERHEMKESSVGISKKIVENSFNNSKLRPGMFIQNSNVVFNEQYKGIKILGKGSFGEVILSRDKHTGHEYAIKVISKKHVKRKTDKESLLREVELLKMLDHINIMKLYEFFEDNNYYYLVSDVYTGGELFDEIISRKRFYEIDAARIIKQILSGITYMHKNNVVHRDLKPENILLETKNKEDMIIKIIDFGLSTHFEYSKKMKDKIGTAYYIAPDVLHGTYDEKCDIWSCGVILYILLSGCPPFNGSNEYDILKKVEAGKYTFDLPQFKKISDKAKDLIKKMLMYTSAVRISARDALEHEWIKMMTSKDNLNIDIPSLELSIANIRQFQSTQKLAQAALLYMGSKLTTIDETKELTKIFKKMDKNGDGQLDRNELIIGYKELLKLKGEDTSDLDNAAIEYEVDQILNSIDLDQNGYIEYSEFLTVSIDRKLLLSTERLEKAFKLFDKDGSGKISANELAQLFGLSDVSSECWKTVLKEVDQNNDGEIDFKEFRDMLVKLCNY
The target of assay [7] is Plasmodium falciparum protein kinase 6 (PK6, PF3D7_1337100) (UniProt Q8IDW1). Put plainly: PfPK6 kinase inhibitors, biochemical, TCAMS library (AID 1159586). To be noted: recombinant PfPK6, Kinase-Glo ATP depletion luminescence.
Plasmodium falciparum protein kinase 6 (PK6, PF3D7_1337100), sequence (Q8IDW1 1-305): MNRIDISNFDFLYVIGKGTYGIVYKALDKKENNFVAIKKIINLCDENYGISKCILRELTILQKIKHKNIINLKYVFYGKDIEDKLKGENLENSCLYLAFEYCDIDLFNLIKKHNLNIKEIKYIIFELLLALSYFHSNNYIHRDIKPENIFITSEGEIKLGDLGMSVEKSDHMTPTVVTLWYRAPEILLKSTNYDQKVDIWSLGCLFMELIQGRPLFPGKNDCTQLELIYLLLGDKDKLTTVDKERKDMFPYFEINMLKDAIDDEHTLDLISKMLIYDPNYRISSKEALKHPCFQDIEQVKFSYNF

For `Cn1cc(-c2ccnc3[nH]c(-c4cccc(CNC5CCC(O)CC5)c4)cc23)cn1` (stereo unspecified), the growth inhibition in assay [1] was 82% (active); in assay [4], 95% (active). The inhibition (as a rule, the relative decrease from the control value, in per cent) is 48% in assay [2] and 2% in assay [3]. Further, the result in assay [5] and in assay [6] was inactive.
As for `NS(=O)(=O)c1ccc(Nc2nccc(-c3c(-c4cccc(NC(=O)c5c(F)cccc5F)c4)nn4ccccc34)n2)cc1`, the results for the growth inhibition in assay [1] and in assay [4] were 89% (active) and 93% (active), respectively. Moreover, the inhibition is 83% (active) in assay [2] and -7% in assay [3]. Moreover, the result in assay [5] and in assay [6] was inactive.
In the case of `O=C(Nc1cccc(-c2nn3ccccc3c2-c2ccnc(Nc3ccc(C(=O)N4CCOCC4)cc3)n2)c1)c1c(F)cccc1F`, the growth inhibition in assay [1] was 97% (active); in assay [4] it was 99% (active). Besides, the values for the inhibition in assay [2] and in assay [3] were 72% (active) and 4%, respectively. In addition, the result in assay [7] and in assay [5] was inactive.
Turning to `CNC(=O)c1ccccc1Nc1nc(Nc2ccc(N3CCOCC3)cc2)ncc1Cl`, the growth inhibition in assay [1] and in assay [4] was 97% (active) each time. Besides, the inhibition in assay [2] was 75% (active); in assay [3], -3%. The outcome in assay [5] and in assay [6] was inactive.
Turning to `CCn1c(-c2nonc2N)nc2c(-c3cccc(NC(=O)Nc4ccc(C(F)(F)F)cc4)c3)ncc(OCCCN)c21`, the results for the growth inhibition in assay [1] and in assay [4] were 63% (active) and 94% (active), respectively. Besides, the values for the inhibition in assay [2] and in assay [3] were 36% and 6%, respectively. Moreover, the outcome in assay [7] and in assay [5] was inactive.
In the case of `NCCNC(=O)c1ccc(-c2cnc3[nH]cc(-c4ccc(C(N)=O)cc4)c3c2)cc1`, the growth inhibition is 98% (active) in assay [1] and 99% (active) in assay [4]. Moreover, the figures for the inhibition in assay [2] and in assay [3] were 2% and -2%, respectively. Moreover, the result in assay [5] and in assay [6] was inactive.
For the compound `CN(C)Cc1cccc(-c2cc3c(-c4cnn(C)c4)c(Cl)cnc3[nH]2)c1`, the growth inhibition in assay [1] is 21%; in assay [4] it was 96% (active). Further, the results for the inhibition in assay [2] and in assay [3] were 75% (active) and -5%, respectively. Further, the outcome in assay [5] and in assay [6] was inactive.
For `NC(=O)c1ccccc1Nc1nc(Nc2cccc(N3CCN(CCO)CC3)c2)ncc1Cl`, the growth inhibition in assay [1] is 98% (active); in assay [4], 95% (active). For the same compound, the inhibition in assay [2] was 93% (active); in assay [3] it was 1%. Besides, the outcome in assay [5] and in assay [6] was inactive.
With `CN1CCN(c2ccc(Nc3nccc(-c4cnn5ncccc45)n3)cc2Cl)CC1`, the growth inhibition is 92% (active) in assay [1] and 95% (active) in assay [4]. Besides, the inhibition is 65% (active) in assay [2] and 0% in assay [3]. The outcome in assay [5] and in assay [6] was inactive.
On to `COc1ccc(Nc2ncc3c(-c4cccc(NC(=O)Cc5ccc(O)cc5)c4)c[nH]c3n2)cc1OC`, for which the growth inhibition was 99% (active) in assay [1] and 102% (active) in assay [4]. In addition, the inhibition in assay [2] was 48%; in assay [3], -2%. Moreover, the outcome in assay [5] and in assay [6] was inactive.
Take `NS(=O)(=O)c1cccc(Nc2nc(N[C@@H]3CCNC3)nc3cc[nH]c(=O)c23)c1`: the figures for the growth inhibition in assay [1] and in assay [4] were 98% (active) and 99% (active), respectively. For the same compound, the values for the inhibition in assay [2] and in assay [3] were 7% and 0%, respectively. The result in assay [7] and in assay [5] was inactive.
Consider `O=S1(=O)NCc2ccc(Nc3nccc(Nc4ccc5c(cnn5Cc5ccccc5)c4)n3)cc21`, for which the growth inhibition in assay [1] was 33%; in assay [4] it was 94% (active). For the same compound, the inhibition was -8% in assay [2] and -1% in assay [3]. Also, the outcome in assay [5] and in assay [6] was inactive.
Turning to `CNC(=O)c1ccccc1Nc1nc(Nc2cccc(CS(C)(=O)=O)c2)ncc1C`, the growth inhibition was 95% (active) in assay [1] and 97% (active) in assay [4]. The inhibition in assay [2] is 74% (active); in assay [3], -4%. For the same compound, the outcome in assay [5] and in assay [6] was inactive.
Turning to `CCn1c(-c2nonc2N)nc2c(-c3cccc(NC(=O)Nc4cccc(Cl)c4)c3)ncc(OCCCN)c21`, the figures for the growth inhibition in assay [1] and in assay [4] were 78% (active) and 91% (active), respectively. The inhibition in assay [2] was 9%; in assay [3], -1%. Moreover, the outcome in assay [7] and in assay [5] was inactive.
As for `CCn1c(-c2nonc2N)nc2c(-c3ccccc3)ncc(OCCCCNCCc3ncc[nH]3)c21`, the figures for the growth inhibition in assay [1] and in assay [4] were 42% and 92% (active), respectively. Besides, the inhibition in assay [2] was 34%; in assay [3] it was -1%. For the same compound, the result in assay [7] and in assay [5] was inactive.
`OC1CCC(Nc2ccc3ncc(-c4ccc(Cl)cc4)n3n2)CC1` (stereo unspecified): the growth inhibition is 98% (active) in assay [1] and 97% (active) in assay [4]. Besides, the figures for the inhibition in assay [2] and in assay [3] were 57% (active) and 0%, respectively. The outcome in assay [7] and in assay [6] was inactive.
Consider `O=C(Nc1c(F)cccc1F)c1cccc(-c2nn3ccccc3c2-c2ccnc(Nc3cccc(-c4cnco4)c3)n2)c1`, for which the results for the growth inhibition in assay [1] and in assay [4] were 94% (active) and 95% (active), respectively. In addition, the inhibition is 96% (active) in assay [2] and -6% in assay [3]. For the same compound, the outcome in assay [7] and in assay [5] was inactive.
On to `O=c1[nH]ccc2nc(N[C@@H]3CCNC3)nc(Nc3cc(Cl)cc(Cl)c3)c12`, for which the results for the growth inhibition in assay [1] and in assay [4] were 99% (active) and 101% (active), respectively. Also, the inhibition in assay [2] was 99% (active); in assay [3] it was -2%. Besides, the outcome in assay [7] and in assay [5] was inactive.
Take `Cc1cc(Nc2ncc(Cl)c(Nc3ccccc3C(N)=O)n2)n[nH]1`: the growth inhibition in assay [1] was 96% (active); in assay [4], 98% (active). For the same compound, the results for the inhibition in assay [2] and in assay [3] were 70% (active) and -1%, respectively. Further, the outcome in assay [5] and in assay [6] was inactive.
Turning to `CCn1c(-c2nonc2N)nc2c(-c3cccc(NC(=O)Nc4ccc(C#N)cc4)c3)ncc(OCCCN)c21`, the growth inhibition in assay [1] was 80% (active); in assay [4], 85% (active). Moreover, the inhibition was 1% in assay [2] and 0% in assay [3]. Further, the result in assay [7] and in assay [5] was inactive.
With `NCCNS(=O)(=O)c1ccc(-c2ccnc3[nH]c(-c4ccncc4)cc23)cc1`, the growth inhibition in assay [1] is 95% (active); in assay [4], 96% (active). For the same compound, the inhibition in assay [2] is -10%; in assay [3], 3%. Moreover, the result in assay [5] and in assay [6] was inactive.
